Bioassay records (PubChem BioAssay)
HPGD block: inhibitors of human 15-hydroxyprostaglandin dehydrogenase (HPGD). P15428. purified HPGD, NADH fluorescence kinetic, PGE2 substrate. Potency, µM, without a hit: at the highest dose activity change, negative = inhibition, usual class: inhibitors. actives 4.3% (n = 150,000); further: on the % scale 0 is the no-effect control and ±100 the full control effect
Target sequence (P15428 whole entry, looked up): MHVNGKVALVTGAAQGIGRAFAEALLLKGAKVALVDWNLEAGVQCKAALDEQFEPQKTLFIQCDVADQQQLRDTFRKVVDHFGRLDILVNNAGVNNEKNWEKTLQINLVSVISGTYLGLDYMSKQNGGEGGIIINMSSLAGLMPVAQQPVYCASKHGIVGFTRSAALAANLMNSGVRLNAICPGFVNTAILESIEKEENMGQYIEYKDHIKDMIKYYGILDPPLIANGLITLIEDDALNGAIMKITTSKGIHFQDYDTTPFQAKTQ
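20 nM HPGD preincubated 15 min at room temperature with compound in 50 mM Tris-HCl pH 8, 0.01% Tween 20. Started with 1 mM NAD+ and 30 uM prostaglandin E2; NADH fluorescence (360/450 nm) read 5 times over 30-s intervals, last minus first.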
HTT ATP protect: Huntington cell model cytoprotection by ATP luminescence | PC12 HTT-Q103 induced, cytoprotection, ATP luminescence, 40 h | Potency, µM (highest dose often 56.4 µM), for the others: cytoprotection (ATP increase), most hits filed as activators | actives 0.14% (n = 230,000); active means well fitted curve in the direction sought with a large enough effect; inconclusive means small, poorly fitted or top-dose-only effect, or another doubt; inactive means no such curve, though single readings can be large; an effect the other way counts as inactive or inconclusive; further: % of control where 0% means no effect; nearly all actives have a fitted effect of over 45% in size
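Stable PC12 Q103-GFP cells in serum-supplemented, phenol red-free DMEM; induction by tebufenozide at 100 nM final; compound dose series; cell viability quantified luminescently from ATP.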
LMNA splice mod: LMNA splicing modulation; actives 0.01% (n = 200,000); Potency, µM (series often up to 46.1 µM), inactives show at the highest dose ratio change, negative = inhibition, actives largely listed as inhibitors; HeLa LMNA splicing GFP/RFP minigene ratio, 48 h; active means well fitted inhibition curve with a large enough effect in the signal ratio, with a control signal flat, not every such curve was filed as active; inconclusive means small, poorly fitted or top-dose-only effect, or effect the other way, or a change in a side signal; the % refers to the signal ratio; further: on the % scale 0 is the no-effect control and ±100 the full control effect
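S3 HeLa stable clones carrying a lamin A-EGFP splicing minigene plus DsRed2 were seeded at 600 cells/well in Opti-MEM with 2% FBS, pin-dosed and incubated 48 h at 37°C. Acumen cytometry (488 nm) gave the GFP/RFP total-intensity ratio.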
HTT aggregate: reduces HttQ103-GFP aggregates in PC12 cells | Potency, µM (top dose mostly 46.1 µM), for the others: top-dose activity change, negative = inhibition, hits mostly inhibitors | PC12 HttQ103-GFP aggregates, Acumen cytometry, 40 h | AID 1688 | actives 1.1% (n = 220,000); active means well fitted curve in the direction sought with a large enough effect; inconclusive means small, poorly fitted or top-dose-only effect, or another doubt; inactive means no such curve, though single readings can be large; an effect the other way counts as inactive or inconclusive; further: on the % scale 0 is the no-effect control and ±100 the full control effect; nearly all actives have a fitted effect of over 60% in size
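Using laser scanning cytometry, GFP-positive aggregates were counted after lysis of PC12 cells induced with 100 nM tebufenozide to express HTT exon 1 Q103–GFP. Compounds were tested in titration.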
ALDH1A1 block: ALDH1A1 (human) enzyme inhibition. actives 7.3% (n = 220,000). P00352. Potency, µM (doses to about 75.3 µM), for inactives: top-dose activity, negative = inhibition, hits mostly inhibitors. Purified ALDH1A1, NADH fluorescence, propionaldehyde substrate;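 further: plate controls were no enzyme wells and a reference inhibitor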
Target sequence (P00352 whole entry, looked up): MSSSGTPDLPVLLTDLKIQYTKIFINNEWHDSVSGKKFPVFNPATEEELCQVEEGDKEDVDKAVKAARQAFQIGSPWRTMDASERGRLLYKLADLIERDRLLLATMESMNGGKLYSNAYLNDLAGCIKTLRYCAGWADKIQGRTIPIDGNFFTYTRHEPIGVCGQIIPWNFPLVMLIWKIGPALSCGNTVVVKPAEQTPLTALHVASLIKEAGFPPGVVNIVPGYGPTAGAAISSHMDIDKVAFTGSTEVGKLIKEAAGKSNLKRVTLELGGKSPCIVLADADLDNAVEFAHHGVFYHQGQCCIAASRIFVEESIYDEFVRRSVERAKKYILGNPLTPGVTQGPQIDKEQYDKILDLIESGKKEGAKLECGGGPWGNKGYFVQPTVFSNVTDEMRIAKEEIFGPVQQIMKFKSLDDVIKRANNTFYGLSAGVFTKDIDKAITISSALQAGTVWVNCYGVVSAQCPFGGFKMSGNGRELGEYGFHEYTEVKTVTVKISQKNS
Active calls of the source: *; u = inconclusive; x = no result given; [ ] = remark or other dose. Compounds with a hit are over-represented: about 8.8% of the library has one in this group of screens. Unless noted, the call rests on the fitted dose curve; in most records, active means well fitted inhibition curve with a large enough effect (not every such curve was filed as active); inconclusive means small, poorly fitted or top-dose-only effect, or another doubt; inactive means no such curve, though single readings can be large or run the other way. Potency means the concentration at half of the fitted maximal effect.

SMILES | HPGD block | HTT ATP protect | LMNA splice mod | HTT aggregate | ALDH1A1 block
Cc1cccc2cc3c(N)c(C#N)sc3nc12 | -7% | -15% | -1% | -13% | -9%
COc1ccccc1Oc1nnnn1-c1ccc(C(N)=O)cc1 | -8% | -10% | 14% | 0% | 13µM*
CCc1ccc(NC(=O)CSc2nccn2-c2cccc(C)c2C)cc1 | x | x | -7%[46 µM] | x | x
COC(=O)/C(=N/Nc1ccccc1OC)N1CCCc2ccccc21 | x | 0%[10 µM] | x | 8%[9.22 µM] | x
O=C(NCCNc1ccc([N+](=O)[O-])cc1C(F)(F)F)c1ccccc1 | -26% | 39%[10 µM] | u | u | 10µM*
O=C(CSc1cc([N+](=O)[O-])cc(S(=O)(=O)Cc2ccccc2)c1)NC1CC1 | 22µM* | x | 7% | -4% | 25µM*
CC1(C)Cc2nc3sc4c(OCc5ccccc5)ncnc4c3cc2CO1 | -10% | -8% | 5% | 1% | u
Cn1c(=O)c(CCc2ccccc2)nc2cnc(Oc3ccccc3)nc21 | -16% | -3% | x | x | 8.9µM*
COc1ccc(C(C(N)=O)c2ncc(C(F)(F)F)cc2Cl)cc1OC (configuration not stated) | x | -27% | 1%[46 µM] | -7% | -4%
Cc1ccc(C(=C2C3C=CC2C2C(=O)NC(=O)C32)c2ccc(C)cc2)cc1 (configuration not stated) | -3% | 17% | 12% | -18% | 0.89µM*
CC(=C1C(=O)c2ccccc2C1=O)N1CCc2ccccc2C1 | -13% | 11% | -2% | -29% | 8.9µM*
COc1ccc(C(C)=O)cc1CSc1nc2cc(Cl)ccc2o1 | -26% | -7% | u | -21% | 25µM*
CCOc1ccc2ccccc2c1/C=N/n1cncn1 | 32µM* | 0% | 15% | 12% | u
CCn1c(=N)n(CC(=O)C23CC4CC(CC(C4)C2)C3)c2ccccc21 | u | -7%[0.074 µM] | u | -32% | 22µM*
S=C(Nc1ccccc1)Nc1nccs1 | -30% | -99%[10 µM] | u | u | u
CCN(CC)C(=O)CSc1nc2ccc(NC(=O)CSc3nnc(N)s3)cc2s1 | 14µM* | -33% | -7% | u | u
COc1ccccc1NC(=S)NC(=O)c1c(-c2ccccc2Cl)noc1C | x | 5% | x | 0% | 0.89µM*
Cc1cc(CNC(=O)C(C)n2nc(C)c([N+](=O)[O-])c2C)c2ccccc2n1 (configuration not stated) | x | u | x | -19% | 19%
CC1CCN(C(C(=O)NC2CCCCC2)c2cc3c(cc2[N+](=O)[O-])OCO3)CC1 (configuration not stated) | -29% | x | 0% | -2% | u
CCC(=O)C1=C(O)C(c2cccc(Oc3ccccc3)c2)CCC1=O (configuration not stated) | x | -6% | -17%[46 µM] | 10µM* | -11%
O=C(CCn1cnc2ccccc21)N/N=C/c1ccc(O)cc1 | u | 12%[10 µM] | 5% | 10% | u
Nc1nc(Cl)nc2c1ncn2[C@@H]1O[C@@H](CO)[C@@H](O)[C@H]1O | x | -40%[1.9 µM] | u | x | x
Cc1nnc(NC(=O)CSc2ccc(-c3ccco3)nn2)s1 | x | 14% | x | -16% | 7.1µM*
Cc1cc(O)c(/C=N/Nc2ccc(Cl)cc2)c(=O)o1 | -14% | -12% | 21% | -6% | 4%
CC[n+]1ccccc1/C=C/c1ccc(N(C)C)cc1 | x | -79% | x | 2.8µM* | u
SMILES | HPGD block | HTT ATP protect | LMNA splice mod | HTT aggregate | ALDH1A1 block
CCCC1CCc2c(sc(N)c2C(N)=O)C1 (configuration not stated) | -12% | -12%[10 µM] | -7% | -14% | 10µM*
COc1ccc(N2CCN(c3csc4ccc(Cl)cc4c3=O)CC2)cc1 | x | x | -22%[46 µM] | x | x
COc1ccccc1-c1nnc(SCC(=O)Nc2c(Cl)cccc2Cl)o1 | -4% | -17%[10 µM] | u | -16% | 22µM*
CSc1ccc(C(=O)C2CCCN(C(=O)c3ccsc3)C2)cc1 (configuration not stated) | x | 22%[10 µM] | x | 14%[9.22 µM] | 5µM*
NC(=NCCCCCCN=C(N)/N=C(\N)Nc1ccc(Cl)cc1)/N=C(\N)Nc1ccc(Cl)cc1 | 39% | -98% | u | 14µM* | -7%
O=C(Cn1cnc2ccccc21)OCC(=O)N1CCCc2ccccc21 | -4% | -5%[10 µM] | -1% | -4%[9.22 µM] | 14µM*
CCOc1cc(S(=O)(=O)NC2CCCCCC2)ccc1F | 25µM* | 1% | u | -33% | 3.2µM*
Clc1cccc(N/N=C/c2ccc(N3CCOCC3)s2)c1 | -29% | 33%[10 µM] | 10% | 5% | 11µM*
CCN(CC)C(=S)Oc1ccc(Cl)cc1Cl | x | -9%[10 µM] | x | -14%[9.22 µM] | 10%
Cc1nn(Cc2ccccc2)c(C)c1/C=N/NC(=O)c1cccnc1 | 32µM* | 6%[10 µM] | -13% | 16% | -6%
O=C(Nc1cccc(Br)c1)c1cc(S(=O)(=O)N2CCCCC2)c[nH]1 | x | x | -2%[46 µM] | x | x
Cc1ccc(-c2cc(C(F)F)n3ncc(C(=O)Nc4cn(C)nc4C)c3n2)cc1 | x | 11%[10 µM] | u | 6%[9.22 µM] | -1%
O=C(CN1CCN(Cc2ccccc2F)C1=O)NCc1ccco1 | -11% | 10% | 11% | 0.13µM* | 0%
CCOC(=O)CC1=NN(c2ccccc2)C(=O)C1 | x | -28% | u | 0% | 3%
CCOC(=O)c1c(NC(=O)CSc2c[nH]c3ccccc23)sc2c1CCC2 | -13% | x | u | -4% | u
O=C(c1ccccc1)N1CCN(C(=S)NCc2ccc3c(c2)OCO3)CC1 | 32µM* | 5%[10 µM] | u | -22% | 18µM*
COc1ccc(Nc2nc(N)nc(CSc3n[nH]c(-c4ccccc4)n3)n2)cc1 | 22µM* | -27% | -16% | 4% | 2%
CC1(C)CC(=O)C(C=Nc2ccc(O)cc2)=C(O)C1 | -6% | -11% | -6% | 7% | u
CCC1(C)Cc2c(sc(NC(=O)CCC(=O)O)c2C#N)CO1 (configuration not stated) | -8% | -1% | 2% | -5% | 11%
NS(=O)(=O)c1ccc(NC(=O)c2ccccc2Cl)cc1 | -11% | -5% | 7% | 4% | -5%
Cc1ccccc1OCC(=O)NN1C(=O)C2C3C=CC(O3)C2C1=O (configuration not stated) | x | 8%[10 µM] | 6%[46 µM] | 5% | 8.9µM*
CC(=O)c1c(C)nc2ccccn12 | -5% | 3% | -7% | -17% | 4%
COc1ccc2nc(SCC(=O)NN)cc(C)c2c1 | -19% | -18% | -21% | 2% | 13µM*
O=C(Nc1nc2ccc(S(=O)(=O)N3CCCC3)cc2s1)C1CCCCC1 | 20µM* | -64%[10 µM] | u | -12% | 8.9µM*
CN1CCN(c2nc(-c3ccc(Br)cc3)nnc2-c2ccccc2)CC1 | -12% | -43% | u | 7% | 22µM*
O=S(=O)(NC1CC1)c1ccc(S(=O)(=O)N2CCCc3ccccc32)cc1 | -4% | 23%[10 µM] | u | 11µM* | u
O=C(/C=C/c1ccccc1)N/C(=C/c1ccccc1)C(=O)N1CCCCC1 | x | -14% | -5% | -9% | 14µM*
O=C(O)CS(=O)CC(=O)NCc1cccc(C(F)(F)F)c1 (configuration not stated) | x | -11% | x | 19% | 2%
O=C(/C=C/c1ccc(N2CCCCC2)c([N+](=O)[O-])c1)c1ccc(S(=O)(=O)N2CCCC2)cc1 | -9% | -27%[10 µM] | -2% | -11% | 4.5µM*
